The panel holds about 79,000 compounds, 15% with a hit somewhere; the sample as a whole holds those more often. Active and inactive are the calls of the source. Cut-off read from the data, not from the text of the source: active = growth inhibition above about 70%; inactive = the rest.
What was measured:
[1] = NCI Yeast Anticancer Drug Screen. Data for the mec2-1 strain (AID 157); settings: S. cerevisiae mec2-1 strain, hits give high values
Outline: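 Mutant yeast (mec2-1) grown with compound; growth inhibition relative to vehicle control reported.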

[2] = NCI Yeast Anticancer Drug Screen. Data for the rad14 strain (AID 159);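 note: 0% = growth of vehicle-treated control cultures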; settings: S. cerevisiae rad14 strain growth inhibition, hits give high values
Outline: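 Test compounds were applied to a repair-deficient yeast strain. Its growth was then compared with that of cultures given vehicle alone, and inhibition was expressed relative to those controls.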

[3] = NCI Yeast Anticancer Drug Screen. Data for the sgs1 mgt1 strain (AID 161);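 note: 0% = growth of cultures given vehicle only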; settings: S. cerevisiae sgs1 mgt1 strain, hits give high values
Outline: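 This yeast growth screen uses a strain with defined DNA-repair lesions; compound-treated growth is compared with vehicle-treated growth.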

[4] = NCI Yeast Anticancer Drug Screen. Data for the CLN2oe strain (AID 163);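 note: 0% = growth of vehicle-only control cultures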; settings: S. cerevisiae CLN2oe strain, hits give high values
Outline: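 Compounds are applied to yeast harbouring a defined cell-cycle control change; reduced growth compared with vehicle-treated controls gives the value.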

[5] = NCI Yeast Anticancer Drug Screen. Data for the cln2 rad14 strain (AID 165);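 note: 0% = growth equal to vehicle treated cultures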; settings: S. cerevisiae cln2 rad14 strain, hits give high values
Outline: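 Readout is yeast growth inhibition versus vehicle-treated controls, using a strain with cln2 and rad14 alterations exposed to compound.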

[6] = NCI Yeast Anticancer Drug Screen. Data for the bub3 strain (AID 167); settings: S. cerevisiae bub3 mutant strain, hits give high values
Outline: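 Yeast carrying a defined mutation is treated with each compound, and growth is compared with that of vehicle-exposed cells to give inhibition.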

[7] = NCI Yeast Anticancer Drug Screen. Data for the wt2 strain (AID 169);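 note: 0% = growth of vehicle-treated yeast cultures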; settings: S. cerevisiae wt2 strain growth inhibition, hits give high values
Outline: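 Against vehicle-treated controls, the growth of yeast exposed to each compound was compared, and the inhibition was recorded.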

[8] = NCI Yeast Anticancer Drug Screen. Data for the mlh1 strain (AID 171);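 note: 0% = growth of vehicle-treated control cultures of the same strain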; settings: S. cerevisiae mlh1 strain growth inhibition, hits give high values
Outline: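 Measured: yeast growth. Reference: vehicle-treated controls. Organism: strain with a defined alteration affecting DNA damage repair or cell cycle control, treated with compound.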

[9] = NCI Yeast Anticancer Drug Screen. Data for the sgs1 strain (AID 173);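 note: 0% = growth of vehicle-only control cultures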; settings: S. cerevisiae sgs1 mutant, hits give high values
Outline: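 Each compound was added to cultures of the altered yeast strain. Growth was recorded, and inhibition was derived by comparison with vehicle controls.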

[10] = NCI Yeast Anticancer Drug Screen. Data for the rad18 strain (AID 177); settings: S. cerevisiae rad18 mutant growth inhibition, hits give high values
Outline: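 Vehicle-treated cultures served as the baseline for scoring compound-induced growth inhibition in DNA-repair-mutant yeast.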

[11] = NCI Yeast Anticancer Drug Screen. Data for the rad52 strain (AID 147);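 note: 0% = growth of vehicle-treated control cultures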; settings: S. cerevisiae rad52 mutant growth inhibition, hits give high values
Outline: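 The repair-mutant yeast strain was incubated with compounds, then growth was read and inhibition derived relative to vehicle.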

[12] = NCI Yeast Anticancer Drug Screen. Data for the wt1 strain (AID 149);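 note: 0% = growth of vehicle-treated wt1 cultures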; settings: S. cerevisiae wt1 strain (SPY 50644) growth inhibition, hits give high values
Outline: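 wt1 yeast, compound-treated; % growth inhibition vs vehicle control.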

[13] = NCI Yeast Anticancer Drug Screen. Data for the rad50EPP+ strain (AID 151);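 note: 0% = growth of vehicle-treated control cultures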; settings: S. cerevisiae rad50 mutant strain, hits give high values
Outline: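 Vehicle-normalised growth inhibition; rad50EPP+ yeast strain, altered in DNA damage repair, compound-treated.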

[14] = NCI Yeast Anticancer Drug Screen. Data for the mgt1 strain (AID 153); settings: S. cerevisiae mgt1 mutant growth inhibition, hits give high values
Outline: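 Vehicle-normalized growth inhibition is determined in mgt1 yeast, a strain selected for a defined alteration in DNA repair or cell cycle control.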

[15] = NCI Yeast Anticancer Drug Screen. Data for the rad50 strain (AID 155);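 note: 0% = growth of vehicle-only cultures of the same strain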; settings: S. cerevisiae rad50 strain growth inhibition, hits give high values
Outline: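 Genetically altered yeast (DNA repair pathway); compound treatment; growth inhibition vs vehicle ctrl.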

[16] = NCI Yeast Anticancer Drug Screen. Data for the mlh1 rad18 strain (AID 175); settings: S. cerevisiae mlh1 rad18 strain growth inhibition, hits give high values
Outline: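 Genetically defined yeast (DNA repair-deficient) exposed to compounds; growth inhibition determined relative to vehicle.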

[17] = at 5.0 µM (retest, dose inferred, filed as 0.5)
[18] = at 50.0 µM (retest, dose inferred, filed as 5.0)

Measured: growth inhibition

CCCCOC(=O)CSSCC(=O)OCCCC
active: [1]; at 33.0 µM 80% | [1]; [18] 99% | [1]; at 50.0 µM 91.9% | [1]; at 100.0 µM 98% | [2]; at 33.0 µM 71% | [2]; at 100.0 µM 97% | [3]; [18] 99% | [4]; at 100.0 µM 98% | [5]; [18] 99% | [6]; at 33.0 µM 88% | [6]; [18] 98% | [6]; at 100.0 µM 99% | [7]; at 33.0 µM 70% | [7]; at 100.0 µM 98% | [8]; at 33.0 µM 74% | [8]; at 100.0 µM 98% | [9]; at 33.0 µM 70% | [9]; at 100.0 µM 96% | [10]; at 33.0 µM 84% | [10]; at 100.0 µM 98%
inactive: [1]; [17] 48% | [1]; at 11.0 µM 7% | [2]; at 1.2 µM -11% | [2]; at 3.7 µM -13% | [2]; at 11.0 µM -3% | [3]; [17] 9% | [4]; at 1.2 µM 8% | [4]; at 3.7 µM 4% | [4]; at 11.0 µM 8% | [4]; at 33.0 µM 61% | [5]; [17] 32% | [6]; at 1.2 µM 14% | [6]; at 3.7 µM 14% | [6]; [17] 56% | [6]; at 11.0 µM 53% | [7]; at 1.2 µM -15% | [7]; at 3.7 µM -1% | [7]; at 11.0 µM 8% | [8]; at 1.2 µM -26% | [8]; at 3.7 µM 7% | [8]; at 11.0 µM 37% | [9]; at 1.2 µM -30% | [9]; at 3.7 µM -8% | [9]; at 11.0 µM 18% | [10]; at 1.2 µM -2% | [10]; at 3.7 µM 15% | [10]; at 11.0 µM 40%

COC(=O)/C=C1/OC(c2ccc(Br)cc2)=C(Br)C1=O
inactive: [11]; at 1.2 µM -25% | [11]; at 3.7 µM -22% | [11]; at 11.0 µM -18% | [11]; at 33.0 µM -7% | [11]; at 100.0 µM 38% | [12]; at 1.2 µM -16% | [12]; at 3.7 µM -13% | [12]; at 11.0 µM -29% | [12]; at 33.0 µM -11% | [12]; at 100.0 µM 16% | [13]; at 1.2 µM -6% | [13]; at 3.7 µM -7% | [13]; at 11.0 µM 0% | [13]; at 33.0 µM 59% | [14]; at 1.2 µM 3% | [14]; at 3.7 µM 3% | [14]; at 11.0 µM -7% | [14]; at 33.0 µM 7% | [15]; at 1.2 µM -35% | [15]; at 3.7 µM -28% | [15]; [17] 3% | [15]; at 11.0 µM -5% | [15]; at 33.0 µM -11% | [15]; [18] 36% | [15]; at 50.0 µM 17.6% | [15]; at 100.0 µM 65% | [1]; at 1.2 µM 9% | [1]; at 3.7 µM -1% | [1]; [17] 18% | [1]; at 11.0 µM -5% | [1]; at 33.0 µM 8% | [1]; at 50.0 µM 18.8% | [3]; [17] 12% | [3]; [18] 16% | [5]; [17] 2% | [5]; [18] 14% | [5]; at 50.0 µM 33.8% | [6]; at 1.2 µM 20% | [6]; at 3.7 µM 6% | [6]; [17] 32% | [6]; at 11.0 µM -12% | [6]; [18] 40% | [7]; at 1.2 µM -25% | [7]; at 3.7 µM -22% | [7]; at 11.0 µM -20% | [8]; at 1.2 µM -18% | [8]; at 3.7 µM -4% | [8]; at 11.0 µM -14% | [8]; at 33.0 µM -12% | [8]; at 100.0 µM 27% | [9]; at 1.2 µM -18% | [9]; at 3.7 µM -16% | [9]; at 11.0 µM -17% | [9]; at 33.0 µM -27% | [9]; at 100.0 µM 16% | [16]; [17] 11% | [16]; [18] 49% | [10]; at 1.2 µM -30% | [10]; at 3.7 µM -14% | [10]; at 11.0 µM -12% | [10]; at 33.0 µM 41%
active: [13]; at 100.0 µM 97% | [14]; at 100.0 µM 87% | [1]; [18] 85% | [1]; at 100.0 µM 71% | [3]; at 50.0 µM 86.2% | [6]; at 33.0 µM 70% | [6]; at 50.0 µM 72.8% | [6]; at 100.0 µM 95% | [7]; at 33.0 µM 76% | [7]; at 100.0 µM 95% | [10]; at 100.0 µM 92%

Cc1ccc(Nc2n[nH]c(=S)s2)cc1
active: [11]; at 33.0 µM 74% | [11]; at 100.0 µM 94% | [12]; at 100.0 µM 92% | [14]; at 100.0 µM 94% | [15]; at 33.0 µM 72% | [15]; [18] 80% | [15]; at 50.0 µM 87% | [15]; at 100.0 µM 93% | [1]; at 50.0 µM 86% | [1]; at 100.0 µM 93% | [2]; at 33.0 µM 81% | [2]; at 100.0 µM 95% | [3]; [18] 91% | [4]; at 100.0 µM 91% | [5]; [18] 94% | [6]; [18] 91% | [6]; at 100.0 µM 93% | [7]; at 100.0 µM 92% | [8]; at 100.0 µM 92% | [16]; at 50.0 µM 85.7% | [10]; at 33.0 µM 80% | [10]; at 100.0 µM 94%
inactive: [11]; at 1.2 µM -2% | [11]; at 3.7 µM 2% | [11]; at 11.0 µM 6% | [12]; at 1.2 µM -21% | [12]; at 3.7 µM -12% | [12]; at 11.0 µM -19% | [12]; at 33.0 µM 35% | [13]; at 1.2 µM -13% | [13]; at 3.7 µM -10% | [13]; at 11.0 µM -11% | [13]; at 33.0 µM 6% | [13]; at 100.0 µM 68% | [14]; at 1.2 µM -6% | [14]; at 3.7 µM -5% | [14]; at 11.0 µM -3% | [14]; at 33.0 µM 65% | [15]; at 1.2 µM 5% | [15]; at 3.7 µM -1% | [15]; [17] 44% | [15]; at 11.0 µM 0% | [1]; at 1.2 µM -13% | [1]; at 3.7 µM -29% | [1]; [17] 39% | [1]; at 11.0 µM -27% | [1]; at 33.0 µM 13% | [1]; [18] 55% | [2]; at 1.2 µM -14% | [2]; at 3.7 µM -28% | [2]; at 11.0 µM -11% | [3]; [17] 1% | [4]; at 1.2 µM 11% | [4]; at 3.7 µM 2% | [4]; at 11.0 µM 3% | [4]; at 33.0 µM 40% | [5]; [17] 60% | [6]; at 1.2 µM 1% | [6]; at 3.7 µM -12% | [6]; [17] 45% | [6]; at 11.0 µM -3% | [6]; at 33.0 µM 53% | [7]; at 1.2 µM -12% | [7]; at 3.7 µM -6% | [7]; at 11.0 µM -17% | [7]; at 33.0 µM 47% | [8]; at 1.2 µM -10% | [8]; at 3.7 µM -34% | [8]; at 11.0 µM -23% | [8]; at 33.0 µM 29% | [16]; [17] 36% | [16]; [18] 60% | [10]; at 1.2 µM -17% | [10]; at 3.7 µM -10% | [10]; at 11.0 µM 0%
